Source: PubChem BioAssay AID1508601 (ICCB-Longwood Screening Facility, Harvard Medical School, 2020)
Hit rate of the full screen: of about 5,700 compounds, about 85 (1%) were called active. Rule as the data show it: active = p53-positive nuclei above about 36% (passing the limit was not always enough); inactive = the rest. The entries come from a sample that favours actives as a whole.

What was measured:
[1] = p53 stabilisation in HPV-positive human cells, imaging, p53-positive nuclei imaging, 24 h, 48 h (AID 1508601); details: 24/48 h
[2] = target: Cellular tumor antigen p53 (Homo sapiens) (UniProt P04637); test: as above; details: 24/48 h, stronger effect = higher value
Sequence of Cellular tumor antigen p53 (Homo sapiens) (P04637 whole entry, looked up): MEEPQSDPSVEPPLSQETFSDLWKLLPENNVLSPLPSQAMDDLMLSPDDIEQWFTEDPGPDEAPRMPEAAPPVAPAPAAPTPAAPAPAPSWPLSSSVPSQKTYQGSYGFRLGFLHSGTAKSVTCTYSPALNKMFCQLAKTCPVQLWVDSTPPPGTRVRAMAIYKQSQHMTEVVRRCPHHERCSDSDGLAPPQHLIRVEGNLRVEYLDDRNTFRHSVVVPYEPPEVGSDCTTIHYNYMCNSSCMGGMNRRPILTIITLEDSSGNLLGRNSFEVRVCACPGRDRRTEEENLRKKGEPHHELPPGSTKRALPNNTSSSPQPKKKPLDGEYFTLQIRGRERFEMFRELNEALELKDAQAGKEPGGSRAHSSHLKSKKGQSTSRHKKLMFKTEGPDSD

[3] = measured here: cell number at 24 h, concentration not given here
[4] = measured here: cell number at 48 h, concentration not given here
[5] = measured here: p53 positive nuclei at 24 h, concentration not given here
[6] = measured here: cell number at 24 h, Library stock concentration: 3.33 mM
[7] = measured here: cell number at 48 h, Library stock concentration: 3.33 mM
[8] = Library stock concentration: 3.33 mM
[9] = measured here: p53 positive nuclei at 24 h, Library stock concentration: 3.33 mM
[10] = measured here: cell number at 24 h, Library stock concentration: 500 nM
[11] = measured here: cell number at 24 h, Library stock concentration: 1.5 uM
[12] = measured here: cell number at 24 h, Library stock concentration: 4.6 uM
[13] = measured here: cell number at 24 h, Library stock concentration: 13.7 uM
[14] = measured here: cell number at 24 h, Library stock concentration: 41 uM
[15] = measured here: cell number at 24 h, Library stock concentration: 123 uM
[16] = measured here: cell number at 24 h, Library stock concentration: 370 uM
[17] = measured here: cell number at 24 h, Library stock concentration: 1.111 mM
[18] = measured here: cell number at 24 h, Library stock concentration: 3.333 mM
[19] = measured here: cell number at 24 h, Library stock concentration: 10 mM
[20] = measured here: cell number at 48 h, Library stock concentration: 500 nM
[21] = measured here: cell number at 48 h, Library stock concentration: 1.5 uM
[22] = measured here: cell number at 48 h, Library stock concentration: 4.6 uM
[23] = measured here: cell number at 48 h, Library stock concentration: 13.7 uM
[24] = measured here: cell number at 48 h, Library stock concentration: 41 uM
[25] = measured here: cell number at 48 h, Library stock concentration: 123 uM
[26] = measured here: cell number at 48 h, Library stock concentration: 370 uM
[27] = measured here: cell number at 48 h, Library stock concentration: 1.111 mM
[28] = measured here: cell number at 48 h, Library stock concentration: 3.333 mM
[29] = measured here: cell number at 48 h, Library stock concentration: 10 mM
[30] = Library stock concentration: 500 nM
[31] = Library stock concentration: 1.5 uM
[32] = Library stock concentration: 4.6 uM
[33] = Library stock concentration: 13.7 uM
[34] = Library stock concentration: 41 uM
[35] = Library stock concentration: 123 uM
[36] = Library stock concentration: 370 uM
[37] = Library stock concentration: 1.111 mM
[38] = Library stock concentration: 3.333 mM
[39] = Library stock concentration: 10 mM
[40] = measured here: p53 positive nuclei at 24 h, Library stock concentration: 500 nM
[41] = measured here: p53 positive nuclei at 24 h, Library stock concentration: 1.5 uM
[42] = measured here: p53 positive nuclei at 24 h, Library stock concentration: 4.6 uM
[43] = measured here: p53 positive nuclei at 24 h, Library stock concentration: 13.7 uM
[44] = measured here: p53 positive nuclei at 24 h, Library stock concentration: 41 uM
[45] = measured here: p53 positive nuclei at 24 h, Library stock concentration: 123 uM
[46] = measured here: p53 positive nuclei at 24 h, Library stock concentration: 370 uM
[47] = measured here: p53 positive nuclei at 24 h, Library stock concentration: 1.111 mM
[48] = measured here: p53 positive nuclei at 24 h, Library stock concentration: 3.333 mM
[49] = measured here: p53 positive nuclei at 24 h, Library stock concentration: 10 mM

In the case of `Cn1ncc(NC(=O)CCc2cn3ccccc3n2)n1`, the nuclei count, normalised [1, 3] is reported as 84.4%, the nuclei count, normalised [1, 4] is reported as 90.1% and the p53-positive nuclei, normalised ([2]; concentration not given here) is reported as -0.189% (inactive). It also gave a p53-positive nuclei, normalised [2, 5] of -0.142%.

For `O=C(O)c1ccccc1`, the nuclei count, normalised [1, 6] was 99.7%, the nuclei count, normalised [1, 7] was 99.1% and the p53-positive nuclei, normalised [2, 8] was -0.166% (inactive). It also gave a p53-positive nuclei, normalised [2, 9] of -0.28%.

Work on `CN(NC(=O)CC(=O)NN(C)C(=S)c1ccccc1)C(=S)c1ccccc1` yielded a nuclei count, normalised [1, 10] of 98.9%, a nuclei count, normalised [1, 11] of 108% and a nuclei count, normalised [1, 12] of 110%. The nuclei count, normalised [1, 13] was 111%, the nuclei count, normalised [1, 14] was 94.3% and the nuclei count, normalised [1, 15] was 64.8%. For the same compound, the nuclei count, normalised [1, 16] was 60.9%, the nuclei count, normalised [1, 17] was 60.4% and the nuclei count, normalised [1, 6] was 51.3%. The nuclei count, normalised [1, 18] was 54.8%, the nuclei count, normalised [1, 19] was 54.4% and the nuclei count, normalised [1, 20] was 104%. For the same compound, the nuclei count, normalised [1, 21] was 107%, the nuclei count, normalised [1, 22] was 108% and the nuclei count, normalised [1, 23] was 110%. For the same compound, the nuclei count, normalised [1, 24] was 100%, the nuclei count, normalised [1, 25] was 63.4% and the nuclei count, normalised [1, 26] was 55%. The nuclei count, normalised [1, 27] was 52.6%, the nuclei count, normalised [1, 7] was 44.1% and the nuclei count, normalised [1, 28] was 48.4%. The nuclei count, normalised [1, 29] was 43.1%, the p53-positive nuclei, normalised [2, 30] was 0.0337% (inactive) and the p53-positive nuclei, normalised [2, 31] was -0.251% (inactive). For the same compound, the p53-positive nuclei, normalised [2, 32] was 0.0195% (inactive), the p53-positive nuclei, normalised [2, 33] was 0.51% (inactive) and the p53-positive nuclei, normalised [2, 34] was 5.45% (inactive). For the same compound, the p53-positive nuclei, normalised [2, 35] was 37% (active), the p53-positive nuclei, normalised [2, 36] was 48.3% (active) and the p53-positive nuclei, normalised [2, 37] was 55.8% (active). The p53-positive nuclei, normalised [2, 8] was 56.4% (active), the p53-positive nuclei, normalised [2, 38] was 64.9% (active) and the p53-positive nuclei, normalised [2, 39] was 64.3% (active). It also gave a p53-positive nuclei, normalised [2, 40] of -0.0555%, a p53-positive nuclei, normalised [2, 41] of -0.0139% and a p53-positive nuclei, normalised [2, 42] of -0.119%. For the same compound, the p53-positive nuclei, normalised [2, 43] was 1.05%, the p53-positive nuclei, normalised [2, 44] was 14.4% and the p53-positive nuclei, normalised [2, 45] was 69.4%. The p53-positive nuclei, normalised [2, 46] was 85.7%, the p53-positive nuclei, normalised [2, 47] was 93.5% and the p53-positive nuclei, normalised [2, 9] was 80.8%. For the same compound, the p53-positive nuclei, normalised [2, 48] was 103% and the p53-positive nuclei, normalised [2, 49] was 104%.

With `O=C(O)CCNC(=O)c1ccccc1` the nuclei count, normalised [1, 6] was 113%, the nuclei count, normalised [1, 3] was 110% and the nuclei count, normalised [1, 7] was 105%. The nuclei count, normalised [1, 4] was 110%, the p53-positive nuclei, normalised [2, 8] was 0.0364% (inactive) and the p53-positive nuclei, normalised ([2]; concentration not given here) was 0.0211% (inactive). It also gave a p53-positive nuclei, normalised [2, 9] of -0.327% and a p53-positive nuclei, normalised [2, 5] of -0.211%.

In the case of `CCCCCC(=O)/C=C/[C@H]1[C@H](O)CC(=O)[C@@H]1CCCCCCC(=O)O`, the nuclei count, normalised [1, 3] is reported as 107%, the nuclei count, normalised [1, 4] is reported as 107% and the p53-positive nuclei, normalised ([2]; concentration not given here) is reported as -0.0323% (inactive). For the same compound, the p53-positive nuclei, normalised [2, 5] was -0.0183%.

In the case of `CCCCCNC(=O)N1CCC2(CC1)Nc1ccccc1N(CC1CC1)C2=O`, the nuclei count, normalised [1, 3] is reported as 105%, the nuclei count, normalised [1, 4] is reported as 110% and the p53-positive nuclei, normalised ([2]; concentration not given here) is reported as -0.23% (inactive). For the same compound, the p53-positive nuclei, normalised [2, 5] was -0.154%.

For `O=C(O)c1ccc(C=C2SC(=S)N(c3cccc(C(F)(F)F)c3)C2=O)cc1`, the nuclei count, normalised [1, 6] was 76.4%, the nuclei count, normalised [1, 7] was 78.4% and the p53-positive nuclei, normalised [2, 8] was -0.0579% (inactive). The p53-positive nuclei, normalised [2, 9] was -0.316%.

For `COc1ccc(N2C(=O)C(=Cc3ccc([N+](=O)[O-])s3)SC2=S)cc1`, the nuclei count, normalised [1, 10] was 117%, the nuclei count, normalised [1, 11] was 113% and the nuclei count, normalised [1, 12] was 108%. The nuclei count, normalised [1, 13] was 110%, the nuclei count, normalised [1, 14] was 105% and the nuclei count, normalised [1, 15] was 88.7%. The nuclei count, normalised [1, 16] was 69.2%, the nuclei count, normalised [1, 17] was 62.1% and the nuclei count, normalised [1, 18] was 48.5%. It also gave a nuclei count, normalised [1, 19] of 37.6%, a nuclei count, normalised [1, 20] of 110% and a nuclei count, normalised [1, 21] of 106%. For the same compound, the nuclei count, normalised [1, 22] was 107%, the nuclei count, normalised [1, 23] was 104% and the nuclei count, normalised [1, 24] was 108%. For the same compound, the nuclei count, normalised [1, 25] was 87.8%, the nuclei count, normalised [1, 26] was 59.1% and the nuclei count, normalised [1, 27] was 49.4%. For the same compound, the nuclei count, normalised [1, 28] was 31.9%, the nuclei count, normalised [1, 29] was 24.4% and the p53-positive nuclei, normalised [2, 30] was 0.221% (inactive). The p53-positive nuclei, normalised [2, 31] was 0.0846% (inactive), the p53-positive nuclei, normalised [2, 32] was 0.192% (inactive) and the p53-positive nuclei, normalised [2, 33] was -0.0302% (inactive). For the same compound, the p53-positive nuclei, normalised [2, 34] was 0.353% (inactive), the p53-positive nuclei, normalised [2, 35] was 5.11% (inactive) and the p53-positive nuclei, normalised [2, 36] was 28.8% (inactive). For the same compound, the p53-positive nuclei, normalised [2, 37] was 38.4% (inactive), the p53-positive nuclei, normalised [2, 38] was 79.8% (active) and the p53-positive nuclei, normalised [2, 39] was 117% (active). For the same compound, the p53-positive nuclei, normalised [2, 40] was -0.0612%, the p53-positive nuclei, normalised [2, 41] was 0.0572% and the p53-positive nuclei, normalised [2, 42] was 0.0046%. For the same compound, the p53-positive nuclei, normalised [2, 43] was 0.00591%, the p53-positive nuclei, normalised [2, 44] was 0.0741% and the p53-positive nuclei, normalised [2, 45] was 5.3%. The p53-positive nuclei, normalised [2, 46] was 28.7%, the p53-positive nuclei, normalised [2, 47] was 41.6% and the p53-positive nuclei, normalised [2, 48] was 85.9%. It also gave a p53-positive nuclei, normalised [2, 49] of 121%.

With `C/C=C/C(=O)O[C@H](COCCCCCCCCCCCCCCCC)COP(=O)([O-])OCC[N+](C)(C)C` the nuclei count, normalised [1, 3] was 91.3%, the nuclei count, normalised [1, 4] was 103% and the p53-positive nuclei, normalised ([2]; concentration not given here) was -0.0567% (inactive). The p53-positive nuclei, normalised [2, 5] was 0.0947%.

With `CCCCCCCCCCCCCCCCCC(=O)OCC` the nuclei count, normalised [1, 3] was 111%, the nuclei count, normalised [1, 4] was 110% and the p53-positive nuclei, normalised ([2]; concentration not given here) was -0.0271% (inactive). The p53-positive nuclei, normalised [2, 5] was -0.00774%.

In the case of `N=c1ccn2c(n1)OC1C(O)C(CO)OC12` (stereo not given), the nuclei count, normalised [1, 6] is reported as 61.4%, the nuclei count, normalised [1, 7] is reported as 51.8% and the p53-positive nuclei, normalised [2, 8] is reported as 0.1% (inactive). The p53-positive nuclei, normalised [2, 9] was -0.25%.

Work on `Nc1cccc(OCc2ccccc2)c1` yielded a nuclei count, normalised ([1]; measured here: cell number at 24 h, Library stock concentration: 46 uM) of 111%, a nuclei count, normalised ([1]; measured here: cell number at 24 h, Library stock concentration: 278 uM) of 109% and a nuclei count, normalised ([1]; measured here: cell number at 24 h, Library stock concentration: 1.67 mM) of 109%. For the same compound, the nuclei count, normalised [1, 19] was 99%, the nuclei count, normalised ([1]; measured here: cell number at 48 h, Library stock concentration: 46 uM) was 106% and the nuclei count, normalised ([1]; measured here: cell number at 48 h, Library stock concentration: 278 uM) was 111%. The nuclei count, normalised ([1]; measured here: cell number at 48 h, Library stock concentration: 1.67 mM) was 109%, the nuclei count, normalised [1, 29] was 103% and the p53-positive nuclei, normalised ([2]; Library stock concentration: 46 uM) was -0.0623% (inactive). For the same compound, the p53-positive nuclei, normalised ([2]; Library stock concentration: 278 uM) was -0.108% (inactive), the p53-positive nuclei, normalised ([2]; Library stock concentration: 1.67 mM) was 0.151% (inactive) and the p53-positive nuclei, normalised [2, 39] was 0.0982% (inactive). It also gave a p53-positive nuclei, normalised ([2]; measured here: p53 positive nuclei at 24 h, Library stock concentration: 46 uM) of -0.0998%, a p53-positive nuclei, normalised ([2]; measured here: p53 positive nuclei at 24 h, Library stock concentration: 278 uM) of -0.155% and a p53-positive nuclei, normalised ([2]; measured here: p53 positive nuclei at 24 h, Library stock concentration: 1.67 mM) of 0.0148%. The p53-positive nuclei, normalised [2, 49] was -0.152%.
